Source: PubChem BioAssay (NCATS)
Inconclusive results are not listed. Entries that show only a call come without a potency. The source made the active and inactive calls. Calls come from the whole dose curve; as a rule, active = well fitted curve in the direction sought with a large enough effect; inconclusive = small, poorly fitted or top-dose-only effect, or another doubt; inactive = no such curve, though single readings can be large; an effect the other way counts as inactive or inconclusive.

Key:
[1] = qHTS of pediatric cancer cell lines to identify multiple opportunities for drug repurposing: Primary screen for TC32 cells (AID 1347089); note: nearly all actives have a fitted effect of over 60% in size; note: potency is the fitted concentration of half-maximal effect
In short: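 Measured quantity: luminescence from CellTiter-Glo, reflecting metabolically active TC32 cells following 48 h of compound. Curves came straight from multi-point titrations, with 8 or 11 points in primary and 11 in confirmatory screening.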

[2] = qHTS of pediatric cancer cell lines to identify multiple opportunities for drug repurposing: Primary screen for SJ-GBM2 cells (AID 1347091)
In short: (§1)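 Cell viability, CellTiter-Glo luminescence; 500-1,000 cells/well, 8- or 11-point titration, 48 h compound exposure at 37 degrees C, 5% CO2. Controls: DMSO neutral, bortezomib 2.3 µM final as positive.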

[3] = qHTS of pediatric cancer cell lines to identify multiple opportunities for drug repurposing: Primary screen for A673 cells (AID 1347092); note: nearly all actives have a fitted effect of over 45% in size; note: potency is the fitted concentration of half-maximal effect
In short: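 Cells are plated, rested 5 h, dosed by pintool, incubated 48 h, then lysed with CellTiter-Glo and read by luminescence. DMSO is the neutral control; bortezomib at 2.3 uM final is the positive control.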

[4] = qHTS of pediatric cancer cell lines to identify multiple opportunities for drug repurposing: Primary screen for SK-N-MC cells (AID 1347093); note: potency is the fitted concentration of half-maximal effect
In short: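 Metabolically active cells were quantified by ATP-dependent luminescence (CellTiter-Glo, 15 min at room temperature) following 48 h treatment. Cells had been plated at 500-1,000 per well and settled for 5 h beforehand.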

[5] = qHTS of pediatric cancer cell lines to identify multiple opportunities for drug repurposing: Primary screen for BT-37 cells (AID 1347094); note: potency is the fitted concentration of half-maximal effect
In short: (§2)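 Cells plated at 500-1,000/well in growth medium, compounds added after 5 h. MIPE tested at 11 points (from 0.78 nM), NPC at 8 points (from 0.59 nM). CellTiter-Glo luminescence after 48 h; concentration-response curves from primary screen.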

[6] = qHTS of pediatric cancer cell lines to identify multiple opportunities for drug repurposing: Primary screen for NB-EBc1 cells (AID 1347095); note: potency is the fitted concentration of half-maximal effect
In short: as §2

[7] = qHTS of pediatric cancer cell lines to identify multiple opportunities for drug repurposing: Primary screen for U-2 OS cells (AID 1347096); note: nearly all actives have a fitted effect of over 50% in size; note: potency is the fitted concentration of half-maximal effect
In short: (§3)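 Cells (500-1,000/well) rested 5 h, then received compounds for 48 h; metabolically active cells were measured by CellTiter-Glo luminescence. Final concentrations spanned up to 46 µM (MIPE, 11-point) or 0.59 nM-46 µM (NPC, 8-point) in primary screens, 11-point in follow-ups.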

[8] = qHTS of pediatric cancer cell lines to identify multiple opportunities for drug repurposing: Primary screen for Saos-2 cells (AID 1347097); note: nearly all actives have a fitted effect of over 40% in size; note: potency is the fitted concentration of half-maximal effect
In short: as §2

[9] = qHTS of pediatric cancer cell lines to identify multiple opportunities for drug repurposing: Primary screen for SK-N-SH cells (AID 1347098); note: nearly all actives have a fitted effect of over 65% in size; note: potency is the fitted concentration of half-maximal effect
In short: as §3

[10] = qHTS of pediatric cancer cell lines to identify multiple opportunities for drug repurposing: Primary screen for NB1643 cells (AID 1347099); note: nearly all actives have a fitted effect of over 50% in size; note: potency is the fitted concentration of half-maximal effect
In short: as §2

[11] = qHTS of pediatric cancer cell lines to identify multiple opportunities for drug repurposing: Primary screen for LAN-5 cells (AID 1347100); note: potency is the fitted concentration of half-maximal effect
In short: as §3

[12] = qHTS of pediatric cancer cell lines to identify multiple opportunities for drug repurposing: Primary screen for BT-12 cells (AID 1347101); note: nearly all actives have a fitted effect of over 25% in size; note: potency is the fitted concentration of half-maximal effect
In short: as §3

[13] = qHTS of pediatric cancer cell lines to identify multiple opportunities for drug repurposing: Primary screen for Rh18 cells (AID 1347102); note: nearly all actives have a fitted effect of over 65% in size; note: potency is the fitted concentration of half-maximal effect
In short: as §3

[14] = qHTS of pediatric cancer cell lines to identify multiple opportunities for drug repurposing: Primary screen for OHS-50 cells (AID 1347103); note: nearly all actives have a fitted effect of over 40% in size; note: potency is the fitted concentration of half-maximal effect
In short: as §3

[15] = qHTS of pediatric cancer cell lines to identify multiple opportunities for drug repurposing: Primary screen for DAOY cells (AID 1347090); note: nearly all actives have a fitted effect of over 55% in size; note: potency is the fitted concentration of half-maximal effect
In short: as §1

Row | Compound | Potency [1] | Potency [2] | Potency [3] | Potency [4] | Potency [5] | Potency [6] | Potency [7] | Potency [8] | Potency [9] | Potency [10] | Potency [11] | Potency [12] | Potency [13] | Potency [14] | Potency [15]
1 | O=C(NCCc1c[nH]c2ccccc12)c1cccnc1 | inactive | inactive | inactive | inactive | inactive | inactive | inactive | inactive | inactive | inactive | inactive | inactive | inactive | – | –
2 | CN1CCN(CCC(=O)N2c3ccccc3Sc3ccc(C(F)(F)F)cc32)CC1 | inactive | – | – | 29.9 µM (active) | – | – | inactive | – | 9.7 µM (active) | – | 26.6 µM (active) | – | – | 17.4 µM (active) | –
3 | CCC1NC(=O)c2cc(S(N)(=O)=O)c(Cl)cc2N1 (configuration not stated) | inactive | – | inactive | inactive | inactive | inactive | inactive | inactive | inactive | inactive | inactive | inactive | inactive | inactive | inactive
4 | C[C@@]12C(=O)OC(=O)[C@]1(C)C1CCC2O1 | 6.64 µM (active) | – | 6.68 µM (active) | 2.37 µM (active) | – | 2.37 µM (active) | 3.35 µM (active) | 1.5 µM (active) | 3.44 µM (active) | 1.19 µM (active) | 2.66 µM (active) | 6.92 µM (active) | 1.88 µM (active) | – | 3.35 µM (active)
5 | C[N+]12CCC(CC1)C(OC(=O)C(O)(c1ccccc1)c1ccccc1)C2 (configuration not stated) | – | inactive | inactive | inactive | inactive | inactive | inactive | inactive | inactive | inactive | inactive | inactive | inactive | – | inactive
6 | CCN1CCN(C(=O)N[C@@H](C(=O)N[C@@H]2C(=O)N3C(C(=O)O)=C(CSc4nnnn4C)CS[C@H]23)c2ccc(O)cc2)C(=O)C1=O | – | inactive | inactive | inactive | inactive | inactive | inactive | inactive | inactive | inactive | inactive | inactive | inactive | inactive | inactive
7 | O=C(Oc1cccc2cccnc12)c1ccccc1 | 1.67 µM (active) | inactive | 0.001 µM (active) | 9.44 µM (active) | inactive | – | – | – | – | – | – | 6.17 µM (active) | – | – | –
8 | C=C1c2cccc(O)c2C(O)=C2C(=O)[C@]3(O)C(O)=C(C(N)=O)C(=O)[C@@H](N(C)C)[C@@H]3[C@@H](O)[C@H]12 | – | inactive | – | inactive | inactive | inactive | inactive | – | – | inactive | inactive | – | inactive | inactive | inactive
9 | c1ccc(-c2nc[nH]c2-c2ccccc2)cc1 | – | – | inactive | inactive | inactive | inactive | inactive | – | inactive | inactive | inactive | inactive | – | – | inactive
10 | O[C@@H](c1cc(C(F)(F)F)nc2c(C(F)(F)F)cccc12)[C@H]1CCCCN1 | – | – | – | – | – | – | – | 21.1 µM (active) | 30.7 µM (active) | – | – | 15.5 µM (active) | – | 21.9 µM (active) | –
11 | CC(C)(C)NCC(O)COc1cccc2c1C[C@H](O)[C@H](O)C2 (some centres not stated) | inactive | inactive | inactive | inactive | inactive | inactive | inactive | – | inactive | inactive | inactive | inactive | inactive | inactive | –
12 | FC(F)(F)C(F)(F)C(F)(F)C(F)(F)C(F)(F)C(F)(F)C(F)(F)C(F)(F)Br | – | inactive | inactive | inactive | inactive | inactive | inactive | inactive | inactive | inactive | inactive | inactive | inactive | inactive | inactive
13 | CCc1oc2ccccc2c1C(=O)c1cc(Br)c(O)c(Br)c1 | inactive | – | – | – | inactive | – | inactive | – | 19.4 µM (active) | – | inactive | inactive | inactive | – | –
14 | O=S(c1cc(Cl)cc(Cl)c1O)c1cc(Cl)cc(Cl)c1O | inactive | – | inactive | – | inactive | – | inactive | 16.8 µM (active) | inactive | inactive | inactive | inactive | inactive | inactive | inactive
15 | CN1CCN(C2=Nc3ccccc3Sc3ccc(Cl)cc32)CC1 | inactive | – | inactive | inactive | inactive | inactive | inactive | – | inactive | inactive | inactive | inactive | inactive | – | inactive
16 | CCN(CC)CCOC(=O)C1(c2ccccc2)CCCC1 | inactive | – | inactive | inactive | inactive | inactive | inactive | – | inactive | inactive | inactive | inactive | inactive | – | inactive
17 | CCCCCCCCNC(C)C(O)c1ccc(SC(C)C)cc1 (configuration not stated) | inactive | – | – | 16.8 µM (active) | 27.6 µM (active) | – | – | 23.7 µM (active) | 15.4 µM (active) | – | – | – | – | 21.9 µM (active) | –
18 | CC(=O)OC[C@H]1O[C@@H](n2ncc(=O)[nH]c2=O)[C@H](OC(C)=O)[C@@H]1OC(C)=O | – | – | – | 0.335 µM (active) | – | 23.7 µM (active) | inactive | 4.22 µM (active) | inactive | – | – | – | inactive | – | –
19 | CC(C)Nc1cccnc1N1CCN(C(=O)c2cc3cc(NS(C)(=O)=O)ccc3[nH]2)CC1 | inactive | inactive | inactive | inactive | inactive | inactive | inactive | inactive | inactive | inactive | inactive | inactive | inactive | – | –
20 | O=C1c2cccc3c2[C@H](CCC3)CN1[C@@H]1CN2CCC1CC2 | inactive | – | inactive | – | – | inactive | inactive | – | inactive | inactive | inactive | inactive | inactive | – | inactive
21 | Cc1cccc(C)c1NC(=O)CN1CCCCCC1 | inactive | – | inactive | inactive | inactive | inactive | inactive | inactive | inactive | inactive | inactive | inactive | inactive | – | inactive
22 | Cc1ccccc1OCC(O)CO (configuration not stated) | – | inactive | inactive | inactive | inactive | inactive | inactive | inactive | inactive | inactive | inactive | inactive | inactive | – | –
